# Source: PubChem BioAssay (National Center for Advancing Translational Sciences (NCATS))
# HCMV inh – qHTS Assay for inhibitors of the human cytomegalovirus (HCMV); HFF cells, HCMV-luciferase reporter, 72 h; stronger effect = lower value; activity change, negative = inhibition, % at 57.5 µM; 410,000 compounds, 4.5% hits; in the data active = activity change below about -60%; inconclusive = no clear call, values can overlap the other calls; inactive = above about -39%
#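 HFF cells seeded 16 h at 37C, treated with compounds, infected with luciferase-reporter HCMV at MOI 1 PFU/cell; luciferase read at 72 h post infection, normalized to buffer-only and Salinomycin controls.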
# Pf growth 96h – Primary qHTS for delayed death inhibitors of the malarial parasite plastid, 96 hour incubation; P. falciparum luciferase reporter growth, 96 h; Potency, µM (doses to about 28.7 µM), without a hit: top-dose activity change, negative = inhibition, most hits filed as inhibitors; 320,000 compounds, 6.9% hits; AID 504834, 2011; also: potency is read from the fitted curve at half-maximal effect
#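 Parasite growth measured via integrated firefly luciferase reporter in P. falciparum. Infected erythrocytes at 2% hematocrit, 0.05% parasitemia final were treated 96 hours at 37 C under 5% CO2, and luminescence was read.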
# Sm TGR block – qHTS Assay for the Inhibitors of Schistosoma Mansoni Peroxiredoxins; Schistosoma mansoni thioredoxin glutathione reductase (TGR), Q962Y6; purified TGR, DTNB reduction, TNB absorbance 405 nm; Potency, µM (titrated, usually from 114 µM), inactives show at the highest dose activity change, negative = inhibition, actives largely listed as inhibitors; 360,000 compounds, 3% hits; also: potency is read from the fitted curve at half-maximal effect; nearly all actives have a fitted effect of over 60% in size
#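 Kinetic colorimetric format: TGR-catalysed, NADPH-driven DTNB reduction monitored via TNB absorbance. Enzyme dispensed at 20 nM; compound exposure 15 min at room temperature before reaction start.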
# Pf growth 48h – Primary qHTS for delayed death inhibitors of the malarial parasite plastid, 48 hour incubation; P. falciparum luciferase growth in erythrocytes, 48 h; Potency, µM (titrated, usually from 28.7 µM), for inactives: at the top dose activity change, negative = inhibition, hits mostly inhibitors; 310,000 compounds, 5.9% hits; AID 504832, 2011; also: potency is read from the fitted curve at half-maximal effect
#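 Luminescence readout; reporter = integrated firefly luciferase in P. falciparum. RBC culture at 2% hematocrit, 0.1% parasitemia final, 37 C/5% CO2; decreased signal taken as growth inhibition.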
# Giardia FBPA inh – qHTS Assay for Inhibitors of Fructose-1,6-bisphosphate Aldolase from Giardia Lamblia. A8B2U2. purified Giardia FBPA. Potency, µM (series often up to 59.6 µM), without a hit: at the top dose activity, negative = inhibition, usual class: inhibitors. 290,000 compounds, 0.71% hits. AID 2451, 2010; also: potency is read from the fitted curve at half-maximal effect; nearly all actives have a fitted effect of over 55% in size
# Target sequence (A8B2U2 whole entry, looked up): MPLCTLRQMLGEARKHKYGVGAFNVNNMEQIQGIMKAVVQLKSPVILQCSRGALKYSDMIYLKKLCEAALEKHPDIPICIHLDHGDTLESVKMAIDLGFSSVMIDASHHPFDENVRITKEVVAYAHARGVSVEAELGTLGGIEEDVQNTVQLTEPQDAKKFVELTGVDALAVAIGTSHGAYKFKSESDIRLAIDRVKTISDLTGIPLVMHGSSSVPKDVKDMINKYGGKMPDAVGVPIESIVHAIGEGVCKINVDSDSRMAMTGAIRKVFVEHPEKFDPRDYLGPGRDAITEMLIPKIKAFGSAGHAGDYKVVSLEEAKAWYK
#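 40 nM FBPA preincubated 10 min at RT with compound (up to 57.5 uM final), then substrate plus GAPDH/TPI/NAD/arsenate coupling and diaphorase/resazurin added. Fluorescence read after 20 min at RT, 525/598 nm.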
# An asterisk follows results filed as active; ? = inconclusive; . = not tested or not shown; [ ] = another dose, or the depositor's remark. In the library only some 14% were active in any assay of this set; here they are far more common. Unless noted, calls follow the shape of the dose curve; as a rule, active = well fitted curve in the direction sought with a large enough effect; inconclusive = small, poorly fitted or top-dose-only effect, or another doubt; inactive = no such curve, though single readings can be large; an effect the other way counts as inactive or inconclusive. % is scaled to controls: 0 for no effect and ±100 for the full control effect.
SMILES,HCMV inh,Pf growth 96h,Sm TGR block,Pf growth 48h,Giardia FBPA inh
CC(C(=O)Nc1ccccc1-c1ccccc1)N1CCN(Cc2ccccc2)CC1 (centres undefined),38.3,?,16.4%,13.1µM*,2.0%
C[C@@H]1C[C@H]2[C@@H]3CCC4=CC(=O)C=C[C@]4(C)[C@@]3(Cl)[C@@H](O)C[C@]2(C)[C@@]1(OC(=O)c1ccco1)C(=O)CCl,-73.5*,2.08µM*,-31.0%,1.85µM*,.
CC1CN(C(C)C(=O)NNC(=O)c2ccc(F)cc2)CC(C)O1 (centres undefined),-23.3,.,.,.,.
Cc1cccc(N2C(=O)C(Cl)=C(N3CCOCC3)C2=O)c1,26.5,?,39.8µM*,?,-6.5%
COc1ccc(C(CNC(=O)C(C)(C)Oc2ccc(Cl)cc2)N2CCOCC2)cc1 (centres undefined),4.4,.,.,.,.
Oc1ccc(Nc2nccc3[nH]c(-c4cccc(F)c4)cc23)cc1,-9.2,.,.,.,.
COc1cc(NC(=O)CSc2ccc(-c3sc(C)nc3C)nn2)cc(OC)c1,-34.5,.,-1.0%,.,.
Cc1sc2nc(C3CC3)nc(N3CCN(C(=O)c4ccc(Cl)cc4)CC3)c2c1C,-21.2,28.1%,-9.8%,?,-22.1%
C[C@@H]1CN([C@H](C)CO)C(=O)c2cc(NC(=O)Nc3ccc(C(F)(F)F)cc3)ccc2O[C@H]1CN(C)S(=O)(=O)c1cccs1,-19.4,.,.,.,.
CCCCc1nc2c(c3c1C[C@H](C)OC3)CN(C(=O)C1CCCCC1)CC2,.,.,.,.,6.0%[12.9 µM]
Cc1c(Cc2ccccc2)c(=O)oc2c(C)c(OC(C)C(=O)NCC3CCC(C(=O)O)CC3)ccc12 (centres undefined),0.0,13.1µM*,9.2%,?,-4.6%
NC(=O)c1c(NC(=O)CSc2nnc(-c3ccco3)n2-c2ccccc2)sc2c1CCC2,-1.1,11.5%,22.4µM*,0.0%,-18.5%
COc1ccc(C2(C(=O)NC(C)C)CCCC2)cc1OC,3.7,.,8.1%,-2.7%,-0.4%
O=C1NC[C@H](Cc2ccccc2)N(CCc2cc(C(F)(F)F)cc(C(F)(F)F)c2)C1=O,6.7,.,.,.,.
CC1=C(C(N)=O)C(c2cccs2)n2ncnc2N1 (centres undefined),0.3,73.1%,-21.5%,?,0.5%
Cc1ccc(NC(=O)CN2c3cccc4cccc(c34)S2(=O)=O)cc1S(=O)(=O)N1CCOCC1,-28.9,9.28µM*,-2.5%,?,-3.9%
CCOc1ccc(C2CC(c3c(O)c4ccccc4oc3=O)=NN2c2ccccc2)cc1OC (centres undefined),-78.3*,?,-27.9%,14.4%,?
CCN(C(=O)C(C)Sc1nnc(-c2ccncc2)n1C)C1CCCCC1 (centres undefined),30.7,.,.,.,.
CCOC(=O)C(NC(=O)c1ccccc1)(Nc1cc(C)on1)C(F)(F)F (centres undefined),21.8,5.22µM*,1.8%,19.2%,-1.0%
O=C1c2ccccc2C(Nc2ccc3c(c2)OCO3)N1Cc1ccc2c(c1)OCO2 (centres undefined),-25.0,3.29µM*,-31.1%,9.28µM*,?
COc1ccc(CC(=O)N(C)Cc2ccc(Cl)cc2)cc1S(=O)(=O)N1CCOCC1,-17.1,?,-6.4%,?,.
O=C(CCCN1C(=O)/C(=C/c2ccccc2Cl)SC1=S)NNC(=O)c1ccc(Cl)cc1,-74.5*,-5.4%,-0.1%,?,6.3%
C[C@H](CO)N1C[C@H](C)[C@@H](CN(C)C(=O)Nc2ccc(C(F)(F)F)cc2)Oc2c(NC(=O)Nc3ccccc3)cccc2C1=O,-16.8,.,.,.,.
CC1(C)Cc2c(C#N)c(NC3CCCCC3)nc(-c3ccco3)c2CO1,.,9.28µM*,1.78µM*,5.86µM*,?
O=C(O)CSc1ncnc2scc(-c3ccccc3)c12,-13.5,8.6%,-3.4%,9.1%,28.5%
SMILES,HCMV inh,Pf growth 96h,Sm TGR block,Pf growth 48h,Giardia FBPA inh
C=C(C)CNC(=S)N/N=C/c1ccc(N2CCOCC2)cc1,-78.2*,?,-15.5%,?,-8.6%
O=C(O)c1ccc(CN(c2ccccc2)S(=O)(=O)c2ccccc2)cc1,51.1,7.8%,101.0%,?,14.9%
CC[C@]12c3[nH]c4cc(-c5ccco5)ccc4c3CCN1C(=O)[C@@H](CC(=O)NCCc1ccccn1)C[C@@H]2C(=O)N1CCN(C(=O)C2CC2)CC1,-12.7,.,.,.,.
Cc1ccc(C)c(S(=O)(=O)NCC(=O)NCc2ccco2)c1,22.1,?,0.0%,20.3%,3.6%
COc1ccccc1C(=O)Nc1nnc(-c2ccc3c(c2)CCCC3)o1,-75.6*,24.4%,9.6%,.,26.3%
CCOC(=O)c1cccc(C2=CC(=O)C[C@H](c3ccc(OC)c(OC)c3)C2)c1,15.6,?,-11.2%,10.4µM*,.
Cc1cccc(N2CCN(C(=O)COc3cccc4c3OC(C)(C)C4)CC2)c1C,17.8,?,-7.4%,?,-2.6%
CCN(CC)S(=O)(=O)c1ccc(/C=C/C(=O)Nc2cccc(F)c2)cc1,?,2.94µM*,0.9%,?,-3.1%
c1ccc(-c2ccccc2OCCCCn2ccnc2)cc1,-20.7,?,?,11.7µM*,?
CS(=O)(=O)c1ccc(NC(=O)CCN2C(=O)C3CC=CCC3C2=O)cc1 (centres undefined),-25.9,-6.7%,-8.8%,0.0%,.
O=C(Nc1ccc(N2CCN(C(=O)c3ccccc3)CC2)c(Cl)c1)c1ccc(Br)o1,-67.5*,60.1%,-23.4%,10.4µM*,-20.9%
CCc1nc(N2CCN(C(=O)CCl)CC2)c2c3c(sc2n1)CC(C)CC3 (centres undefined),-10.4,-67.3%,15.8µM*,?,-19.2%
Cc1oc(-c2ccc(Cl)cc2)nc1CS(=O)CC(=O)NCCCN(C)C1CCCCC1 (centres undefined),-70.2*,47.4%,-0.4%,?,-7.3%
O=C(NCc1ccncc1)[C@@H]1CCCN1C(=O)[C@H]1CCCN1C(=O)c1ccccc1,-15.6,.,.,.,.
Cc1ccc(SCCC(=O)N/N=C/c2ccccc2O)cc1,-84.8*,?,-1.6%,14.7µM*,?
Cc1c(C(=O)Nc2nc(-c3ccccn3)cs2)oc2ccccc12,.,?,-5.3%,6.57µM*,.
Cc1ccc(-c2nc3c(c(=O)[nH]c(=O)n3Cc3ccccc3)n2C)s1,.,0.0%,-10.6%,-6.1%,2.0%
CC(=O)Nc1ccc(NC(=S)NC(=O)/C=C/c2ccc(Cl)cc2)cc1,-13.1,4.8%,-0.3%,2.1%,0.4%
NC(c1csc(Nc2cnccn2)n1)C1CCCCC1 (centres undefined),-68.4*,.,.,.,.
CC1(C)Cc2cccc(Oc3ccc(S(=O)(=O)N4CCCC4)cn3)c2O1,-32.2,?,1.5%,11.7µM*,-1.2%
CC(NC(=O)CCc1nc2cc(S(=O)(=O)N3CCOCC3)ccc2n1C)c1ccc(S(N)(=O)=O)cc1 (centres undefined),4.7,?,0.6%,0.1%,.
